# Data from PubChem BioAssay.
# Inconclusive results are not listed. For some of these results: Results with a measured potency or affinity are listed apart. Active and inactive are the calls of the source.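 How the source made its calls, unless noted: active means fitted half-maximal concentration within 10 nM to 100 µM, steepness 0.5 to 2, significant signal drop, low assay interference; inactive means the rest.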
# Tests used:
# [1] = molecular target: Cell division control protein 42 homolog (Homo sapiens) (UniProt P60953); assay: activated mutant Cdc42 GTP-binding inhibitors, dose response, biochemical, multiplex bead flow cytometry, Bodipy-FL-GTP (AID 1333;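 active means fitted half-maximal concentration within the tested dose range, moderate curve steepness, a statistically real signal drop, and little compound fluorescence or tag-binding interference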)
# [2] = molecular target: Cell division control protein 42 homolog (Homo sapiens) (UniProt P60953); assay: wildtype Cdc42 GTP-binding inhibitors, dose response, biochemical, multiplex bead flow cytometry, Bodipy-FL-GTP (AID 1334;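 active means fitted half-maximal concentration within the tested range, moderate curve steepness, significant signal drop, and little compound fluorescence or bead-linkage interference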); details: bead-based flow cytometry, Bodipy-FL-GTP binding to GST-Cdc42; at 100 µM (top of the series) unless noted
# [3] = molecular target: GTPase HRas (Homo sapiens) (UniProt P01112); assay: inhibitors of GTP binding to wildtype Ras, dose response, biochemical, multiplex bead flow cytometry (AID 1335); details: bead-based flow cytometry, Bodipy-GTP binding to GST-Ras; at 100 µM (top of the series) unless noted
# [4] = test system: Ras-related protein Rab-7a (dog), GTP binding; assay: Rab7 GTP binding inhibitors, potency, dose response, biochemical, wildtype, multiplex bead flow cytometry (AID 1336; call rule not given here)
# [5] = molecular target: Ras-related C3 botulinum toxin substrate 1 (Homo sapiens) (UniProt P63000); assay: wildtype Rac1 GTP binding inhibitors, dose response, biochemical, multiplex bead flow cytometry (AID 1340;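 active means dose curve with midpoint inside tested range, moderate steepness, plateau gap beyond fit error, low compound glow and bead-link interference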); details: GST-Rac1 beads, Bodipy-FL-GTP binding; at 100 µM (top of the series) unless noted
# [6] = molecular target: GTPase HRas (Homo sapiens) (UniProt P01112); assay: activated Ras mutant GTP binding inhibitors, dose response, biochemical, multiplex bead flow cytometry (AID 1341;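 active means dose-response curve with midpoint inside the tested range, moderate steepness, significant amplitude and little compound fluorescence or bead-attachment interference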;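 further: GST-tagged constitutively activated Ras mutant immobilized on beads and multiplexed with other GTPases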)
# [7] = yeast TOR pathway RPL19A-GFP modulators, primary screen, cell-based, S. cerevisiae, multiplex flow cytometry (AID 1862; in the data active means percent of DMSO control GFP below about 86%;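 further: lower values mimic rapamycin by blocking the RPL19A rise seen in DMSO cells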); details: S. cerevisiae RPL19A-GFP strain, flow cytometry fluorescence, 3 h; at 10 µM; stronger effect = lower value
# [8] = modulators of MEP2-GFP levels in yeast, primary screen, S. cerevisiae, multiplex flow cytometry (AID 1867;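 active means GFP response, as percent of the DMSO control, above the screen-wide mean plus 3 SD, about 139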;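 further: median GFP channel fluorescence of barcode-gated MEP2-GFP cells measured by flow cytometry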); details: S. cerevisiae MEP2-GFP strain, 3 h, at 10 µM, stronger effect = higher value, 100% means same as DMSO wells
# [9] = modulators of CIT2-GFP expression in yeast, primary screen, S. cerevisiae, GFP fusion, multiplex flow cytometry (AID 1870;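 active means percent response above a set limit, the screen-wide mean plus 3 SD, cut at about 130% in these data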;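 further: barcoded CIT2-GFP strain pooled with four other GFP strains with rapamycin as positive control; median GFP fluorescence per well over plate mean of DMSO wells so 100% = DMSO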); details: 3 h, at 10 µM, stronger effect = higher value
# [10] = modulators of LAP4-GFP expression in yeast, primary screen, S. cerevisiae, multiplex flow cytometry (AID 1873;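 active means GFP signal, as percent of the solvent control, above the screen mean plus 3 SD, about 149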); details: 3 h, at 10 µM, stronger effect = higher value
# [11] = modulators of AGP1-GFP expression in yeast TOR pathway, primary screen, cell-based, multiplex flow cytometry, S. cerevisiae (AID 1887;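 active means GFP signal above the screen-wide mean plus 3 SD, that is over about 124.5% of the solvent control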;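 further: AGP1-GFP fusion strain of S. cerevisiae within a five-strain barcoded multiplex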); details: 3 h, at 10 µM, stronger effect = higher value
# [12] = inhibitors of CD8+ T cell-vesicle binding, pilot screen, LFA-1/ICAM-1 modulator project, MLPCN validation set, flow cytometry (AID 2523;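 active means response below a set limit, under 55% cells CD8-positive and vesicle-bound, and CD8 cells' 90th-percentile brightness under 279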;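 on vesicle binding response: mean PE anti-B7-1 fluorescence of CD8+ cells relative to row control; 100% = QL9-loaded vesicles with DMSO vehicle in the same plate row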); details: 2C mouse CD8+ T cells, at 7 µM, stronger effect = lower value; double positive events: measured here: CD8+/vesicle+ event percentage
# [13] = molecular target: Integrin beta-1 (Homo sapiens) + Integrin alpha-4 (Homo sapiens) (UniProt P13612+P05556); assay: inhibition of HUTS-21 binding to VLA-4, pilot screen, VLA-4 allosteric modulator project, U937 cells, HUTS-21 mAb, flow cytometry, validation set (AID 2674;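 active means inhibition above 50%, about 3 SD of the validation set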;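 further: antibody binding induced by the VLA-4 ligand LDV present at three times its Kd; 0% = LDV ligand with antibody and no compound and 100% = antibody without LDV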); details: HUTS-21 LIBS mAb binding, at 6.7 µM, stronger effect = higher value, binding induced by LDV ligand
# [14] = superoxide lowering in aged yeast cells, pilot screen, validation compound set (AID 2706;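 active means superoxide response below 65% of plate, a cut near 3 SD across the whole screen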;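 further: yeast exposed to compound for one week at 30 degrees C before staining; 100% = mean of all compound wells on the same plate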); details: S. cerevisiae aging, superoxide DHE fluorescence; at 10 µM; stronger effect = lower value
# [15] = molecular target: Beta-adrenergic receptor kinase 1 (Homo sapiens) (UniProt P25098); assay: GRK2 binders displacing RNA aptamer, biochemical, validation, human GRK2, bead flow cytometry (AID 488806;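 active means aptamer binding inhibition above 30%, about 3 SD of noise from non-fluorescent compounds; inactive means inhibition at or below 30%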); details: bead-bound GRK2, FAM-aptamer displacement, at 10 µM, stronger effect = higher value
# [16] = molecular target: Beta-2 adrenergic receptor (Homo sapiens) (UniProt P07550); assay: beta2AR agonists driving receptor internalization, pilot screen, cell-based, FAP fluorogen, flow cytometry, validation set (AID 504459;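 active means percent response above 42, roughly 3 SD of non-fluorescent test compounds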;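 further: agonist-driven loss of surface beta2AR via internalization measured by FAP dye flow cytometry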); details: Am2.2-beta2AR cells, FAP surface receptor flow cytometry; at 10 µM; stronger effect = higher value
# [17] = molecular target: AP-2 complex subunit beta (Homo sapiens) (UniProt P63010); assay: inhibitors of arrestin peptide binding to AP2, pilot screen, biochemical, validation set, GST-AP2 beads, flow cytometry (AID 504541;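 active means inhibition above 54%, about 3 SD of non-fluorescent compounds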;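 further: AP2 carries R879A mutation and is captured from E. coli lysate; bead-bound FITC arrestin peptide fluorescence measuring arrestin peptide binding to AP2; 0% = DMSO wells and 100% = excess unlabeled arrestin peptide control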); details: FITC arrestin peptide, at 10 µM, stronger effect = higher value, AP2 beta2 appendage fragment, R879A mutant
# [18] = yeast V-ATPase proton transport modulators, S. cerevisiae, pHLuorin, HTS validation (AID 504600; in the data active means response above about 15%;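 further: plate controls were DMSO for no effect and reference compound for full effect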); details: S. cerevisiae pHLuorin cytosolic pH, at 10 µM, stronger effect = higher value
# [19] = test system: anti-desmoglein-3 scFv antibody binding to human DSG3; assay: inhibitors of anti-DSG3 scFv binding to DSG3, pilot screen, biochemical, validation compound set, bead-based, flow cytometry (AID 588368;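 active means binding below the plate cutoff, the plate median minus 3 SD, with a reading above zero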;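 further: signal is the median channel fluorescence of bead-bound GFP antibody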); details: Protein G beads, DSG3-Fc, scFv-GFP binding, at 10 µM, stronger effect = lower value
# [20] = inhibitors of fungal efflux pumps CDR1, CDR2, MDR1, pilot screen, validation compound set, multiplex, phenotypic (AID 588506;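 active means efflux inhibition above 0.42, the validation set average plus 4 SD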;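 further: Nile Red retained in cells so higher fluorescence means more efflux inhibition; 0 = negative control wells and 1 = enniatin B 25 µM full block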); details: S. cerevisiae pump-expressing triplex, Nile Red efflux flow cytometry; at 10 µM; stronger effect = higher value; the pumps come from Candida albicans
# [21] = molecular target: ATP-binding cassette sub-family B member 6 (Homo sapiens) (UniProt Q9NP58); assay: ABCB6 transporter inhibitors, pilot screen, K562-ABCB6 cells, flow cytometry, validation set (AID 588550;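 active means inhibition above the screen-wide mean plus 3 SD, about 51%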;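 further: 0% = DMSO wells and 100% = benzethonium chloride 70 µM positive control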); details: K562-ABCB6 porphyrin accumulation, 1 h, at 10 µM, stronger effect = higher value
# [22] = promoters of myeloid differentiation in arrested cells, primary screen, cell-based, GFP/MAC1 double positive, flow cytometry, validation set (AID 588685;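 active means differentiation response of at least 50%, scaled between solvent and reference control, from cells with both markers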;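 further: compound exposure lasts four days before antibody staining and flow analysis; 0% = DMSO wells and 100% = 5 µM fulvestrant positive control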); details: ER-HoxA9 marrow cells, stronger effect = higher value, normalized: vehicle 0, fulvestrant 100
# [23] = RPL19A-GFP modulators, yeast TOR pathway, confirmation, cell-based, S. cerevisiae, flow cytometry, cherry picks, mother/daughter gates (AID 2270;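 active means GFP response below 50% of the DMSO control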); details: S. cerevisiae RPL19A-GFP strain, 3 h, at 10 µM, stronger effect = lower value, 100 = same GFP as DMSO wells
# [24] = LAP4-GFP expression modulators in yeast, confirmation, cell-based, cherry picks, flow cytometry, mother/daughter gates (AID 2271;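 active means GFP response above 150% of the DMSO control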;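 further: ratio of sample to DMSO plate mean so 100% equals DMSO level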); details: S. cerevisiae LAP4-GFP strain, 3 h, at 10 µM, stronger effect = higher value, 100 means same as DMSO control
# [25] = modulators of MEP2-GFP levels in yeast, confirmation, S. cerevisiae, flow cytometry GFP, cherry picks (AID 2272;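 active means GFP response above 150% of the DMSO control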;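 further: ratio of well signal to plate DMSO mean so 100% equals DMSO level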); details: S. cerevisiae MEP2-GFP strain, 3 h, at 10 µM, stronger effect = higher value
# [26] = AGP1-GFP expression modulators, hit retest, confirmation, cell-based, flow cytometry, S. cerevisiae, cherry picks (AID 2273;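 active means GFP response above 150% of the DMSO level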;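 further: median GFP channel fluorescence over the whole cell population gate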); details: S. cerevisiae AGP1-GFP strain, 3 h, at 10 µM
# [27] = modulators of CIT2-GFP expression in yeast, confirmation, S. cerevisiae, GFP fusion, cherry picks, mother/daughter gates (AID 2274;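 active means GFP response above 150% of the DMSO level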); details: S. cerevisiae CIT2-GFP strain, flow cytometry, 3 h, at 10 µM, stronger effect = higher value
# [28] = measured here: daughter cell gate
# [29] = measured here: mother cell gate
# Chain of Cell division control protein 42 homolog (Homo sapiens) (P60953 whole entry, looked up): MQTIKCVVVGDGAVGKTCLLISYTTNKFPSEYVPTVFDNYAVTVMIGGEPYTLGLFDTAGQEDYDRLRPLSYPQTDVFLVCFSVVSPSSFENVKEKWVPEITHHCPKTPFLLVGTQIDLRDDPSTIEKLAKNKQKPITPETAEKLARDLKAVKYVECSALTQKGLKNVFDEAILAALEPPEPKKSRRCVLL
# Chain of GTPase HRas (Homo sapiens) (P01112 whole entry, looked up): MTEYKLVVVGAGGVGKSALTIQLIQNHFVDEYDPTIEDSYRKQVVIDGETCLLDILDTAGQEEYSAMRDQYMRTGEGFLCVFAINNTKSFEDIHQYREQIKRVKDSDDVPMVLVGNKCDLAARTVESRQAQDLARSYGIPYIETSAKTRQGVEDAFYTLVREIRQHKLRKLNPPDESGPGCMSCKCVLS
# Chain of ATP-binding cassette sub-family B member 6 (Homo sapiens) (Q9NP58 whole entry, looked up): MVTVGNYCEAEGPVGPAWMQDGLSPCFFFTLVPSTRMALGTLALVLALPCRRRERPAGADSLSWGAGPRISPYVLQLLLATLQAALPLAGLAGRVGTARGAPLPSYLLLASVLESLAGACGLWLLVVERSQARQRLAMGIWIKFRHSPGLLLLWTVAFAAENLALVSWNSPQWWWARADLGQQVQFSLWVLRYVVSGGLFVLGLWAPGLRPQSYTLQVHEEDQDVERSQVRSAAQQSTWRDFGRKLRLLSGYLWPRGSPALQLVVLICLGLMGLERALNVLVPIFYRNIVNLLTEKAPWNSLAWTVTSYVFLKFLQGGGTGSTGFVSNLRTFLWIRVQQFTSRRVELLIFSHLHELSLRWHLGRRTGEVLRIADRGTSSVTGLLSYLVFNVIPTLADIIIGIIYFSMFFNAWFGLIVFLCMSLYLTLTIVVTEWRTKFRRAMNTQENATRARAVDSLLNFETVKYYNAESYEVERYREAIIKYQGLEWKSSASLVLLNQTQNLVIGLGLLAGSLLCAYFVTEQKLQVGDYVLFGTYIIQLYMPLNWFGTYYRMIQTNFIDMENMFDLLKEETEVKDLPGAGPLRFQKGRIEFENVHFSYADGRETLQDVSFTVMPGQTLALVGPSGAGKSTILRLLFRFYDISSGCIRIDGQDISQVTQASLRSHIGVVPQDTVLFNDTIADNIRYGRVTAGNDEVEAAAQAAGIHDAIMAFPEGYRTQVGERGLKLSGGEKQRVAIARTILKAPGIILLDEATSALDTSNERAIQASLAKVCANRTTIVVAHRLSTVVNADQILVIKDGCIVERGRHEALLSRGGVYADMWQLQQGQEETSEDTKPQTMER
# Chain of Beta-adrenergic receptor kinase 1 (Homo sapiens) (P25098 whole entry, looked up): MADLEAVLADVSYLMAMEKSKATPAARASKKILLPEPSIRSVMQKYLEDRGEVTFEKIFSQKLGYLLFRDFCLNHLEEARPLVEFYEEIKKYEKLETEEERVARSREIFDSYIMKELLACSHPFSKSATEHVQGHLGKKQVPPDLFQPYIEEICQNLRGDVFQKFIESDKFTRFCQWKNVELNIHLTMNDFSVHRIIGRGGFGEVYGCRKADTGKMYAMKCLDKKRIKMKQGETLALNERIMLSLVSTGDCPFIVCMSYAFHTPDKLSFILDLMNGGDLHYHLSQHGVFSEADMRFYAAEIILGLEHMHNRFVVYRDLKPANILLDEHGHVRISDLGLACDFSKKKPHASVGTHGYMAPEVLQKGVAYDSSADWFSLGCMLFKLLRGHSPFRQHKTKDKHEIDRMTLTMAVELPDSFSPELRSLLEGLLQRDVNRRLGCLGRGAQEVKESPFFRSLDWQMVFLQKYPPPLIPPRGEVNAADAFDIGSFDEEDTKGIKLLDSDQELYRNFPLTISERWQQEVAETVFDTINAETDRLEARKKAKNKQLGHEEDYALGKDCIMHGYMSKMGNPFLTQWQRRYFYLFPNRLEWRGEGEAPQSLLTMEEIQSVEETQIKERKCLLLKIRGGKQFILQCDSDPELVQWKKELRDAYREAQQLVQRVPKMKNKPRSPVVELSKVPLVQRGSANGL
# Chain of Beta-2 adrenergic receptor (Homo sapiens) (P07550 whole entry, looked up): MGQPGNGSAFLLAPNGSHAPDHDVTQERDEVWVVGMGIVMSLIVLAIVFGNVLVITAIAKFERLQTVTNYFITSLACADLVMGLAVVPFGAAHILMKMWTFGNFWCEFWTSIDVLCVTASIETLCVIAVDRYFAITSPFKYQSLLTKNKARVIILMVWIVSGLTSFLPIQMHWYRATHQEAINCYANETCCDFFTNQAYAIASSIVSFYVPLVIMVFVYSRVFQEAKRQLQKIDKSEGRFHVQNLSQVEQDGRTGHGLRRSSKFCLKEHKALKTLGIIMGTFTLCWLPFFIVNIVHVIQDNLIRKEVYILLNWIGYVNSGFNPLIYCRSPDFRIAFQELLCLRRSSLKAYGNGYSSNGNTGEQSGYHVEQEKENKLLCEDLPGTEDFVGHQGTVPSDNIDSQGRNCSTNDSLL
# Chain of AP-2 complex subunit beta (Homo sapiens) (P63010 whole entry, looked up, the tested form may be a part, one chain of several): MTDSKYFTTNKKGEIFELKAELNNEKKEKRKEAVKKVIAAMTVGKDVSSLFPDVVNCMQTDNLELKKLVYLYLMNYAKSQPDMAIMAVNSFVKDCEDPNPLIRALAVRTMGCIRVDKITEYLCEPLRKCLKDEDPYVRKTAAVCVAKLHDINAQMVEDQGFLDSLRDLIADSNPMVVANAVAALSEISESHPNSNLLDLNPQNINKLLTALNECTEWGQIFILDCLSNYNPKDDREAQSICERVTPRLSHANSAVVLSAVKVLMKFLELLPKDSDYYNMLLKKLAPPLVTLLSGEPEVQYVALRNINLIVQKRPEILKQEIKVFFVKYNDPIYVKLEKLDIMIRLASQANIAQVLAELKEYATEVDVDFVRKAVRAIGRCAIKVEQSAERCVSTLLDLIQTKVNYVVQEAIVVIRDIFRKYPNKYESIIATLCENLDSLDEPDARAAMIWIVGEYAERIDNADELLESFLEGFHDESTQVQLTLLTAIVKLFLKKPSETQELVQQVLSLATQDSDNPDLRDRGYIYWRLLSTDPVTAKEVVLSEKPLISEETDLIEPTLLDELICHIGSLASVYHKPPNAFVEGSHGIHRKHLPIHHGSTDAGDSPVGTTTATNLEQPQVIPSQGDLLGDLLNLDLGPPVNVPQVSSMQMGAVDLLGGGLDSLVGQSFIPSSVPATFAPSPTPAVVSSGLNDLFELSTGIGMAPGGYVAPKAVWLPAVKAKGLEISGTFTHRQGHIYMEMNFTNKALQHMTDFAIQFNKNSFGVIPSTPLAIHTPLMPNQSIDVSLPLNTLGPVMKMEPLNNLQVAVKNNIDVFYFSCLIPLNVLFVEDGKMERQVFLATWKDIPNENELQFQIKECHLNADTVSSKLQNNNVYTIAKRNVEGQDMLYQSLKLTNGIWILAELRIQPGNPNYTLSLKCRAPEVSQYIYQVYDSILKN
compound,measurement,setting,value
O=C(O)c1ccccc1OCCOc1ccccc1,outcome,[1],inactive
same,"fluorescence, percent of control (lower = inhibition)",[2],82.8%
same,"GTP binding, percent of control",[3],81.1%
same,outcome,[4],inactive
same,"GTP binding signal, raw median fluorescence (lower = inhibition) (MCF (arbitrary fluorescence units))",[5],297
same,outcome,[6],inactive
same,percent of DMSO control GFP,[7],93.4% (inactive)
same,GFP response vs DMSO,[8],98.8% (inactive)
same,percent response of DMSO control,[9],83.1% (inactive)
same,GFP response vs DMSO,[10],129% (inactive)
same,"GFP response, % of DMSO",[11],77.1% (inactive)
same,double positive events,[12],66%
same,vesicle binding response,[12],133% (inactive)
same,inhibition,[13],2.55% (inactive)
same,superoxide response (% of plate),[14],43.5% (active)
same,aptamer binding inhibition,[15],2% (inactive)
same,response,[16],32.2% (inactive)
same,inhibition,[17],52.1% (inactive)
same,response,[18],-1.15% (inactive)
same,binding (% of control),[19],96% (inactive)
same,efflux inhibition (fraction of control),[20],0.74 (active)
same,inhibition,[21],8% (inactive)
same,differentiation response,[22],34.6% (inactive)
COCCn1c(=S)[nH]c2cc(C(=O)N3CCc4ccccc4C3)ccc2c1=O,outcome,[1],inactive
same,"fluorescence, percent of control (lower = inhibition)",[2],35.6%
same,"GTP binding, percent of control",[3],83.9%
same,outcome,[4],inactive
same,outcome,[6],inactive
COc1ccc(-c2nnc(SCC(=O)c3cccs3)o2)cc1,outcome,[1],inactive
same,"fluorescence, percent of control (lower = inhibition)",[2],94.6%
same,"GTP binding, percent of control",[3],141%
same,outcome,[4],inactive
same,outcome,[6],inactive
O=C(O)/C=C/c1cn(Cc2ccccc2)nc1-c1ccc(Cl)cc1,outcome,[1],inactive
same,"fluorescence, percent of control (lower = inhibition)",[2],34.9%
same,"GTP binding, percent of control",[3],84.9%
same,outcome,[4],inactive
same,outcome,[6],inactive
CC(C)(C)c1ccc(C(=O)CC(Sc2ccc(Cl)cc2)C(=O)O)cc1 (stereo not given),outcome,[1],inactive
same,"fluorescence, percent of control (lower = inhibition)",[2],30.3%
same,"GTP binding, percent of control",[3],79.2%
same,outcome,[4],inactive
same,"GTP binding signal, raw median fluorescence (lower = inhibition) (MCF (arbitrary fluorescence units))",[5],285
same,outcome,[6],inactive
same,GFP response vs DMSO,[23],100% (inactive)
same,GFP response vs DMSO,[23]; [28],97.1%
same,GFP response vs DMSO,[23]; [29],100%
same,GFP response relative to DMSO,[24],120% (inactive)
same,GFP response relative to DMSO,[24]; measured here: daughter cell gate response,112%
same,GFP response relative to DMSO,[24]; measured here: mother cell gate response,125%
same,GFP response vs DMSO,[25],101% (inactive)
same,"GFP response, % of DMSO",[26],98.4% (inactive)
same,"GFP response, % of DMSO",[27],79.7% (inactive)
same,"GFP response, % of DMSO",[27]; [28],79.4%
same,"GFP response, % of DMSO",[27]; [29],77.8%
